Assay in all cases: NCI-60 one-dose screen, 48 h (100 = growth as untreated, 0 = no growth, -100 = all killed)
What all share (details): 10 µM unless noted

For experiment [1], the system named is SR leukemia.
The test system of experiment [2] is RPMI-8226 leukemia.
The test system of experiment [3] is OVCAR-8 ovarian.
In experiment [4] the test system is OVCAR-5 ovarian.
Experiment [5] relates to OVCAR-4 ovarian.
Experiment [6] relates to SK-OV-3 ovarian.
In experiment [7] the test system is IGROV1 ovarian.
Experiment [8] concerns OVCAR-3 ovarian.
Experiment [9] deals with HS 578T breast.
Experiment [10] has as its system NCI/ADR-RES ovarian.
The subject of experiment [11] is T-47D breast.
Experiment [12] has as its system BT-549 breast.
Experiment [13] relates to MDA-MB-435 melanoma.
For experiment [14], the system named is SW-620 colon.
In experiment [15] the test system is MCF7 breast.
Experiment [16] relates to HCT-116 colon.
Experiment [17] relates to HCC-2998 colon.
Experiment [18] concerns KM12 colon.

The panel holds about 83,000 compounds, 20% with a hit somewhere; the sample as a whole holds those more often.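 Testing used 96-well plates and a 48-hour single-concentration exposure. Example: -40 means 40% of the starting cells died.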 Unmarked numbers belong to inactive results. Activity calls are given as the source filed them. How the source made its calls: active means growth percent below 10; inactive means the rest.

Consider `CCCCOc1ccc(/C=C2/SC(N3CCOCC3)=NC2=O)cc1OCC`, for which the growth in [1] was 89.5%; in [2], 95.6%; in experiment [3], 103%; in [4], 88.3%; in [5], 87.6%; in experiment [6], -16.1% (active). Further, the growth is 89% in experiment [7]; 115% in experiment [8]; 104% in [9]; 94.5% in experiment [10]; 80.6% in experiment [11]; 83% in [12]. Also, the growth was 99.6% in experiment [13]; 96.9% in experiment [14]; 99.4% in experiment [15]; 93.2% in [16]; 109% in experiment [17]; 98.7% in [18].

For `COc1ccc(-c2nc(/C=C3/C(=O)Nc4ccc(F)cc43)c3ccccn23)cc1`, the growth in experiment [1] was 79.1%; in experiment [2] it was 93.3%; in [3] it was 98.5%; in experiment [4], 133%; in [5], 101%; in experiment [6], 117%. The growth in [7] was 87.4%; in experiment [8], 114%; in experiment [9], 118%; in experiment [10] it was 111%; in [11] it was 100%; in experiment [12], 104%. The growth in experiment [13] is 113%; in experiment [14], 87.7%; in [15], 48.7%; in experiment [16], 62%; in experiment [17] it was 104%; in experiment [18], 102%.

Take `CC(C)(C)OC(=O)NC(CSCc1ccccc1)C(=O)ON1C(=O)CCC1=O` (configuration not stated): the growth in [1] is 78.4%; in experiment [2], 97.5%; in experiment [3], 104%; in [4], 106%; in experiment [5] it was 121%; in [6], 104%. For the same molecule, the growth in experiment [7] is 114%; in experiment [8], 107%; in experiment [9], 115%; in [10], 103%; in experiment [11], 93.9%; in [12], 117%. The growth in [13] is 109%; in experiment [14] it was 105%; in experiment [15], 98.4%; in experiment [16] it was 92.5%; in [17], 101%; in experiment [18], 109%.

Take `CC(=O)Oc1csc(N(C(C)=O)c2cc(C(=O)O)cc(C(=O)O)c2)n1`: the growth in [1] was 114%; in experiment [2] it was 43.3%; in [3] it was 104%; in experiment [4] it was 101%; in experiment [5], 90.4%; in experiment [6], 111%. Further, the growth in experiment [7] was 101%; in [8], 105%; in experiment [9], 95.3%; in experiment [10], 99.2%; in experiment [11], 108%; in experiment [12], 82.8%. Also, the growth in [13] is 102%; in experiment [14], 96.1%; in experiment [15] it was 95%; in experiment [16], 91.3%; in [17], 98.6%; in [18], 99.8%.

Turning to `CC1(c2ccc(Cl)cc2)OC(=O)CC(=O)O1`, the growth was 78.5% in experiment [1]; 102% in [2]; 105% in experiment [3]; 103% in [4]; -2.18% (active) in experiment [5]; 106% in [6]. Also, the growth in experiment [7] was 108%; in experiment [8], 104%; in experiment [9] it was 105%; in experiment [10] it was 106%; in experiment [11] it was 95.3%; in [12], 109%. In addition, the growth in [13] was 106%; in [14] it was 105%; in experiment [15], 101%; in [16], 100%; in experiment [17], 102%; in experiment [18], 110%.

With `CN1C(=O)N(C)C2C1NN=c1s/c(=C\c3cccnc3)c(=O)n12` (configuration not stated), the growth in experiment [1] is 27.3%; in experiment [2], 95.4%; in experiment [3], 93.2%; in [4] it was 93%; in experiment [5] it was 93.6%; in [6], 85%. In addition, the growth in experiment [7] is 80.8%; in experiment [8], 65.6%; in experiment [9], 84.8%; in experiment [10] it was 78.5%; in experiment [11], 91.2%; in experiment [12] it was 79.9%. The growth in experiment [13] was 8.5% (active); in experiment [14], 59.1%; in experiment [15], 51.6%; in experiment [16], 75.9%; in [17] it was 92.2%; in experiment [18], 53.8%.

For `COc1cccc(-c2nc3sccn3c2-c2ccnc(NCCCNS(=O)(=O)c3ccc(C(F)(F)F)cc3)c2)c1`, the growth is 51.2% in experiment [1]; 33% in experiment [2]; 45.1% in experiment [3]; 95.7% in [4]; 38.3% in experiment [5]; 72.6% in experiment [6]. In addition, the growth in [7] was 60.5%; in experiment [8], 61.7%; in experiment [9] it was 63.1%; in experiment [10], 35.5%; in experiment [11] it was 23.7%; in experiment [12], 54.6%. In addition, the growth is 36.8% in [13]; 68.5% in [14]; 31.1% in experiment [15]; 41.9% in [16]; 72.2% in experiment [17]; 57.2% in experiment [18].

As to `O=[N+]([O-])c1ccc(-c2cn(-c3ccccc3)c(-c3ccccc3)n2)cc1`, the growth in [1] is 43.3%; in experiment [2], -0.221% (active); in [3], 70.6%; in [4], 95.4%; in experiment [5], 84.2%; in [6], 79.1%. In addition, the growth in [7] is 64.2%; in experiment [8], 97.4%; in experiment [9] it was 97.5%; in experiment [10], 85.3%; in experiment [11], 65.9%; in experiment [12], 96%. The growth in [13] is 100%; in experiment [14] it was 95%; in experiment [15] it was 74.4%; in [16], 87.1%; in experiment [17], 104%; in [18], 94.4%.

As for `COc1ccc2[nH]c(=O)c(/C=N/Nc3nc(-c4ccccc4)cs3)c(O)c2c1`, the growth in [1] is 56.2%; in experiment [2], 70.6%; in [3] it was 55.1%; in experiment [4] it was 85.6%; in [5] it was 47.9%; in experiment [6] it was 76.8%. Further, the growth in experiment [7] is 70.3%; in experiment [8], 24.2%; in [9], 112%; in [10], 37.7%; in experiment [11], 72.6%; in experiment [12], 60.8%. Also, the growth was 79.3% in [13]; 67.2% in experiment [14]; 67.2% in experiment [15]; 50.8% in experiment [16]; 77.6% in [17]; 69.3% in experiment [18].

The values above are taken from PubChem BioAssay (NCI).
